Data published in PubChem BioAssay AID372 (MTDP, 2006).
Among all 100,000 compounds or so, about 770 (0.77%) were called active. This excerpt belongs to a sample that is enriched for actives. A number with no mark means an inactive call. Rule as the data show it: active = inhibition above about 50%; inactive = the rest.

These compounds were tested against Gag-Pol polyprotein (Human immunodeficiency virus type 1 group M subtype B (isolate HXB2)) (UniProt P04585) (assay: RNase H inhibition, HIV 1 Gag Pol polyprotein, FRET biochemical assay, screening (AID 372)). Conditions: HIV-1 RT RNase H, FRET RNA/DNA substrate fluorescence; at 10 µM; stronger effect = higher value.

SMILES | inhibition
COc1cccc(N/C=C(\C#N)c2nc(-c3ccc(O)c(OC)c3)cs2)c1 | 13%
O=C(N/N=C/c1ccc(Cl)c([N+](=O)[O-])c1)c1cc2ccccc2o1 | 59% (active)
O=C(Nc1ccc([N+](=O)[O-])cc1)c1ccc(-c2cccc(Cl)c2)o1 | 10%
Cc1cccc(C)c1OCCOc1ccccc1/C=C1\SC(=S)N(C)C1=O | 13%
O=C(Nc1cccnc1)c1cccc(Cl)c1Cl | 5%
O=C1c2ccccc2CCC1C1(O)C(=O)Nc2ccc(Br)cc21 (centres undefined) | 2%
COc1cccc2cc(-c3csc(Nc4ccc(C(C)=O)cc4)n3)c(=O)oc12 | 14%
COc1ccc(C=C2C(=O)NC(=S)NC2=O)cc1OC(=O)c1cccc2ccccc12 | 26%
O=C1NC(=O)N(Cc2ccccc2)C(=O)/C1=C/c1ccc(-c2cccc([N+](=O)[O-])c2)o1 | 38%
Oc1ccc(Nc2nc(-c3ccc(Br)cc3)cs2)cc1 | 21%
CC1=NN(c2ccc(S(N)(=O)=O)cc2)C(=O)/C1=C\c1ccc(-c2ccc(C)c(Cl)c2)o1 | 53% (active)
O=c1c2cc([N+](=O)[O-])ccc2[nH]c2c1[nH]c1ccccc12 | 33%
O=C1C=CC(=O)N1c1ccc(-c2nc3ccc(N4C(=O)C=CC4=O)cc3[nH]2)cc1 | 14%
COc1ccc2oc(=O)c(-c3csc(Nc4ccccc4Br)n3)cc2c1 | 8%
O=[N+]([O-])c1ccc(C=Nn2c(-c3ccc(Cl)cc3Cl)n[nH]c2=S)cc1 | 51% (active)
COC(=O)c1c(NC(=S)Nc2ccccc2)sc2c1CCCC2 | 59% (active)
COc1ccc2oc(C)c(C(O)c3ccccc3)c2c1 (centres undefined) | 0%

SMILES | inhibition
COc1cc(C(=O)NC(=S)Nc2cccc(-c3nc4ncccc4o3)c2C)cc(OC)c1OC | 17%
COC(=O)c1cccc(NC(=O)CC(=O)c2ccccc2)c1 | 0%
COc1cc(/C=C2\NC(=S)NC2=O)ccc1OCc1c(C)no[n+]1[O-] | 53% (active)
COc1cccc2cc(-c3csc(Nc4ccccc4C)n3)c(=O)oc12 | 20%
O=C(Nc1ccccc1Cl)c1ccc(N2C(=O)c3ccccc3C2=O)cc1 | 16%
O=C(/C=C/c1ccc2c(c1)OCO2)Nc1ccccn1 | 6%
CCOc1ccc(-n2nc3cc(C)c(N)cc3n2)cc1 | 24%
Cc1cccc(NC(=O)c2ncn[nH]2)c1C | 0%
O=C(Nc1cccc2ccccc12)c1ccccc1[N+](=O)[O-] | 5%
Cc1ccc(C(=O)NNC(=S)NC(C)(C)C)cc1 | 6%
O=C(NCCO)C(=O)Nc1ccccc1 | 0%
COc1cccc(-c2nc(-c3cccc([N+](=O)[O-])c3)no2)c1 | 5%
CCc1ccc(-c2nc3cc(NC(=O)COc4ccc([N+](=O)[O-])cc4)ccc3o2)cc1 | 43%
CC(=O)c1c(C)nc(-c2ccc(Cl)cc2)nc1NC(=O)c1ccccc1 | 59% (active)
CCN(CC)C(=O)c1sc(NC(=O)C(C)(C)C)c(C(=O)OC)c1C | 43%
COc1ccc(/C=C/C(=O)c2c(-c3ccccc3)c3cc(Cl)ccc3[nH]c2=O)cc1OC | 11%
Cc1ccc([N+](=O)[O-])cc1S(=O)(=O)n1cnc2ccccc21 | 22%
